PubChem BioAssay (NCATS)
Values joined by “and” are separate entries in the source; they are usually repeats but may differ in a detail not shown here. Equal values may be shown once. Records with an inconclusive call do not appear. Active and inactive are the calls of the source. Unless noted, calls come from the whole dose curve; as a rule, active = well fitted curve in the direction sought with a large enough effect; inconclusive = small, poorly fitted or top-dose-only effect, or another doubt; inactive = no such curve, though single readings can be large; an effect the other way counts as inactive or inconclusive.

Assays:
[1] = Stat Signaling Pathway (AID 446; active = well fitted curve in either direction with a large enough effect, not every such curve was filed as active;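 note: ME-180 cervical cancer cells given 40 pM IL-6 alongside compound; SIE-controlled beta-lactamase reporter measured as 460/530 nm FRET emission ratio; % is set by controls: 0 for no effect and ±100 for the full control effect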); details: ME-180 (cervical carcinoma) SIE beta-lactamase reporter, IL-6 stimulated, 5 h; at 17.2 µM (top of the series)
Summary of the method: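 FRET read-out (405 nm excitation, 460/530 nm emission) of a beta-lactamase reporter under a STAT-inducible element in ME-180 cervical carcinoma cells. Cells with compound receive 40 pM IL-6 for 5 h. Values are normalised to AC90 stimulation and AC90 JAK-inhibitor controls.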

[2] = target: Glucocorticoid receptor (Homo sapiens) (UniProt P04150); test: GR-GFP Redistribution (AID 450;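 active = compounds whose dose series gives a full or clear partial fitted curve of increased nuclear translocation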; note: potency is the fitted concentration of half-maximal effect); details: U2OS GR-GFP nuclear translocation, laser cytometry, 2 h
Chain of Glucocorticoid receptor (Homo sapiens) (P04150 whole entry, looked up, the tested form may be a part): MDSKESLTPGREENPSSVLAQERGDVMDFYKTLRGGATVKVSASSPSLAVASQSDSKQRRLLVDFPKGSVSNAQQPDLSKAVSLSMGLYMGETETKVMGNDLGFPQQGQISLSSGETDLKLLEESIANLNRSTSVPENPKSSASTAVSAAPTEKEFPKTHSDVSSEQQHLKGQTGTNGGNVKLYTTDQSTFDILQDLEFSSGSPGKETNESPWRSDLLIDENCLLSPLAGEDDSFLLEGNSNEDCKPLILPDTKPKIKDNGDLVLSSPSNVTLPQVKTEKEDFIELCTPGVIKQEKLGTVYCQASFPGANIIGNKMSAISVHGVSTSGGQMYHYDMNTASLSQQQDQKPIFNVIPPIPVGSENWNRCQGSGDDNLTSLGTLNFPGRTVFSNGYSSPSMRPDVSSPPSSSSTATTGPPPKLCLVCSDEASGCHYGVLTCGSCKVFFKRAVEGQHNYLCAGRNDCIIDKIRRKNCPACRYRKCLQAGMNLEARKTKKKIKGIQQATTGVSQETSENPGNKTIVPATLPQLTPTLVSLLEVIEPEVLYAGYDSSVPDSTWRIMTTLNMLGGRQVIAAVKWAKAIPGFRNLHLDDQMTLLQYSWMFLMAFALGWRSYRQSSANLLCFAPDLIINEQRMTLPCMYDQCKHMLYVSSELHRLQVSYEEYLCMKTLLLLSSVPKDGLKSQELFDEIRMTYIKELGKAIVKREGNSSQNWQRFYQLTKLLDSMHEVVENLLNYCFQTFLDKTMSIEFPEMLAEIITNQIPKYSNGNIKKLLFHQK

[3] = target: Mitogen-activated protein kinase 10 (Mus musculus) (UniProt Q61831); test: JNK3 AlphaScreen Assay (AID 530; active = well fitted curve in either direction with a large enough effect, not every such curve was filed as active;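 note: kinase came from lysate of stimulated human HepG2 cells; signal reports phosphorylation of biotinylated GST-cJun 1-79 at Ser73 with 10 µM ATP; % is set by controls: 0 for no effect and ±100 for the full control effect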); details: JNK3 lysate, c-Jun phosphorylation; series mostly up to 57.1 µM
Summary of the method: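 Biotinylated GST-cJun(1-79) served as substrate for JNK3 in HepG2 lysates stimulated with IL-1beta and TNF-alpha. ATP was 10 uM final, pH 7.6. Ser73 phosphorylation was quantified by AlphaScreen (680 nm excitation).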

[4] = Cell Viability - HUV-EC-C (AID 542); details: HUV-EC-C endothelial cell viability, qHTS; series mostly up to 92.2 µM;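 note: cells exposed to compound for 40 hours; % is set by controls: 0 for no effect and ±100 for the full control effect; nearly all actives have a fitted effect of over 35% in size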
Summary of the method: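 Concentration-dependent ATP loss in HUV-EC-C cells is the measure. Exposure lasts 40 hr at 37 °C; luminescence follows CellTiter-Glo addition, and Hill fits give AC50.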

[5] = Cell Viability - H-4-II-E (AID 543); details: H-4-II-E rat hepatoma viability; series mostly up to 92.2 µM;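 note: cells exposed to compound for 40 hours; % is set by controls: 0 for no effect and ±100 for the full control effect; nearly all actives have a fitted effect of over 35% in size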
Summary of the method: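 AC50 from Hill-modelled qHTS concentration-response curves. H-4-II-E rat hepatoma cells in complete medium, 40 hr exposure at 37 °C, viability by CellTiter-Glo ATP luminescence.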

[6] = Cell Viability - SH-SY5Y (AID 544); details: SH-SY5Y neuroblastoma cell viability; viability change, negative = cytotoxic: at 92.2 µM (top of the series);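 note: cells exposed to compound for 40 hours; nearly all actives have a fitted effect of over 55% in size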; note: potency is the fitted concentration of half-maximal effect
Summary of the method: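 Quantitative HTS in SH-SY5Y neuroblastoma cells, 40 hr treatment at 37 °C, ATP content by luciferase luminescence; AC50 from Hill fits.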

[7] = Cell Viability - Renal Proximal Tubule (AID 545); details: renal proximal tubule cells viability, primary cells of rat origin; activity change, negative = cytotoxicity: at 91.7 µM (top of the series);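 note: cells exposed to compound for 40 hours; nearly all actives have a fitted effect of over 40% in size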
Summary of the method: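 Viability taken as intracellular ATP (CellTiter-Glo luminescence) after 40 hr, 37 °C compound treatment of primary proximal tubule cells from rat kidney, 1000 cells/well; Hill-equation fits of qHTS concentration-response data gave AC50.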

[8] = Cellular Toxicity (caspase-3) HepG2 (AID 654); details: HepG2 caspase-3 activation, luminescence; series mostly up to 92.2 µM;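 note: cells exposed to compound for 16 hours before reading; 0% = DMSO alone and 100% = caspase signal from 100 µM tamoxifen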
Summary of the method: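 Concentration-response AC50 values reflect caspase-3/7 induction in HepG2 cells after 16 hours of compound exposure, quantified by luminescence from liberated aminoluciferin and referenced to 100 uM tamoxifen as full stimulation.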

[9] = Cellular Toxicity (caspase-3) Jurkat (AID 655); details: Jurkat caspase-3 activation, luminescence, DMSO = 0%, tamoxifen = 100%; at 92.2 µM (top of the series);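 note: cells exposed to compound for 16 h at 37 °C before reading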
Summary of the method: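 Luminescent Caspase-Glo 3/7 read-out (20 min, room temperature) after 16 h compound treatment at 37 C of 5000 Jurkat cells per well. AC50 derived by Hill-equation fitting, scaled between DMSO basal and 100 uM tamoxifen stimulation.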

[10] = Cellular Toxicity (caspase-3) HUV-EC-C (AID 656); details: HUV-EC-C cells, caspase-3 activation (apoptosis); series mostly up to 92.2 µM
Summary of the method: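 Luminescent Caspase-Glo 3/7 readout after 16 h, 37 °C compound exposure of HUV-EC-C endothelial cells, 1000 per well, complete medium. AC50 derived by Hill fitting, with DMSO as baseline and 100 uM tamoxifen as full activation.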

[11] = Cellular Toxicity (caspase-3) SHSY5Y (AID 657); details: SH-SY5Y caspase-3 activation, DMSO zero, 10 µM staurosporine = 100%; series mostly up to 91.7 µM
Summary of the method: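 Luminescent Caspase-Glo 3/7 read-out, 1 hr room temperature, follows 16 hours of compound treatment of SH-SY5Y cells at 37 °C. Normalization: DMSO basal, 10 uM staurosporine as 100%; AC50 values from Hill-equation concentration-response fits.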

[12] = Cellular Toxicity (caspase-3) BJ (AID 658); details: BJ fibroblasts, luminescence, normalized: DMSO 0%, staurosporine 100%; series mostly up to 91.7 µM;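 note: 0% = DMSO basal and 100% = 10 µM staurosporine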
Summary of the method: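 Plated BJ cells (1000/well) rested 5 hr, received compound for 16 hr at 37 °C, then Caspase-Glo 3/7 reagent for 1 hr at room temperature before luminescence reading.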

[13] = Cellular Toxicity (caspase-3) MRC-5 (AID 659); details: MRC-5 cells, luminescence; Potency: caspase-3 activation; series mostly up to 91.7 µM;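 note: 0% = DMSO basal and 100% = 10 µM staurosporine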
Summary of the method: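 Apoptosis readout in MRC-5 cells: luciferase light generated after caspase 3/7 cleaves a peptide-aminoluciferin substrate, measured post 16 hr compound incubation at 37 °C.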

[14] = Cellular Toxicity (caspase-3) Mesangial (AID 660); details: mesangial cells, normalized: DMSO 0%, 100 µM tamoxifen 100%; at 91.7 µM (top of the series);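 note: combined caspase 3 and 7 activity read by Caspase-Glo luminescence; cells exposed to compound for 16 h before the caspase read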
Summary of the method: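 AC50 values come from Hill-equation fits of caspase 3/7 activation, measured as Caspase-Glo luminescence in human glomerular mesangial cells exposed to compound for 16 h at 37 °C; 100% set by 100 uM tamoxifen.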

[15] = Cellular Toxicity (caspase-3) SK-N-SH (AID 661); details: SK-N-SH caspase-3 activation, qHTS; series mostly up to 91.7 µM;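 note: 0% = DMSO basal and 100% = 10 µM staurosporine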
Summary of the method: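 Apoptosis readout in SK-N-SH neuroblastoma: Caspase-Glo 3/7 luminescence following 16 hr treatment in complete culture medium. Normalization used DMSO and 10 uM staurosporine controls.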

[16] = target: Glucocorticoid receptor (Homo sapiens) (UniProt P04150); test: GR-EFC Redistribution (AID 451; calls by dose curve; note: potency is the fitted concentration of half-maximal effect); details: CHO-K1 GR-EFC translocation, beta-gal luminescence, 2 h
Summary of the method: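 CHO-K1 cells stably expressing nuclear-localized β-gal enzyme acceptor and GR fused C-terminally to the enzyme donor fragment; ligand-driven nuclear translocation restores β-gal by complementation. Compounds titrated up to 46 uM final, 2 h at 37 °C; luminescence read.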

[17] = target: 3',5'-cyclic-AMP phosphodiesterase 4B (Homo sapiens) (UniProt Q07343); test: qHTS Assay for Inhibitors of PDE-IV (AID 607; active = well fitted activation curve with a large enough effect in the main read-out, with a control signal flat, not every such curve was filed as active; note: % of control where 0% means no effect); details: HEK293 ACTOne CNG channel cells, membrane potential fluorescence; series mostly up to 22.9 µM
Chain of 3',5'-cyclic-AMP phosphodiesterase 4B (Homo sapiens) (Q07343 whole entry, looked up): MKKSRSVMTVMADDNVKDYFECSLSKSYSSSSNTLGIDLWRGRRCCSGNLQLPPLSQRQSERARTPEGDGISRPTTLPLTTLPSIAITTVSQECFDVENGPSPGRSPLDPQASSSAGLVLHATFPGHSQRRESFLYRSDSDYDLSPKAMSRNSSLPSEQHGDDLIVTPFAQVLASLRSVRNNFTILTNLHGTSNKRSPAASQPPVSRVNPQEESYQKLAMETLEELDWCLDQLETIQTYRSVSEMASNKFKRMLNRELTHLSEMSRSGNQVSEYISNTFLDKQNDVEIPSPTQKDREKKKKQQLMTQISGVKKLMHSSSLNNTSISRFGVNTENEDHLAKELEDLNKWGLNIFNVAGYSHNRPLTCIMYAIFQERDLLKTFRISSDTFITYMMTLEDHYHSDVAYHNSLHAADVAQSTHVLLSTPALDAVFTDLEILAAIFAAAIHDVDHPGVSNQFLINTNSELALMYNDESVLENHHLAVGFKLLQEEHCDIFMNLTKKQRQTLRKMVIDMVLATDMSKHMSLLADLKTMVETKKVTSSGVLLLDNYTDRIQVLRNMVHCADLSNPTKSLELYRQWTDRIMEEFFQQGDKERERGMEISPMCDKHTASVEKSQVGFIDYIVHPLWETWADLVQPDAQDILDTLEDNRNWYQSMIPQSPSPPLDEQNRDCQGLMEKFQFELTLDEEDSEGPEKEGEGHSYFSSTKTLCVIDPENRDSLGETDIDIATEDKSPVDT
Summary of the method: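 Cell-based read-out of cAMP via a modified cyclic nucleotide-gated channel and membrane potential dye (535/590 nm) in HEK293 cells expressing PDE4 endogenously. Compounds tested up to 22.9 uM final; 100 uM RO 20-1724 reference.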

[18] = Cell Viability - N2a (AID 540); details: N2a mouse neuroblastoma cell viability; activity change, negative = cytotoxicity: at 92.2 µM (top of the series);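 note: cells exposed to compound for 40 h at 37 °C; plate controls were DMSO alone for no effect and tamoxifen control for full effect; nearly all actives have a fitted effect of over 45% in size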
Summary of the method: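 In this qHTS cytotoxicity screen, ATP-dependent luciferase luminescence reports viable N2a cells after a 40 hr compound exposure in complete culture medium. Potencies are AC50 values from standard Hill equation fits.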

[19] = Cell Viability - NIH 3T3 (AID 541); details: NIH 3T3 cell viability, qHTS; at 92.2 µM (top of the series);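 note: cells exposed to compound for 40 hours; plate controls were DMSO alone for no effect and tamoxifen positive control for full effect; nearly all actives have a fitted effect of over 25% in size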
Summary of the method: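 In this cytotoxicity screen, acute toxicity is scored as an ATP drop measured by CellTiter-Glo in NIH 3T3 fibroblasts following a 40 hr, 37 °C incubation with compound.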

[20] = Cell Viability - Mesenchymal (AID 546); details: mesenchymal cells viability, qHTS; activity change, negative = cytotoxicity: at 91.7 µM (top of the series);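 note: cells exposed to compound for 40 hours before reading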
Summary of the method: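 In this qHTS cytotoxicity format, glomerulus-derived human mesenchymal kidney cells received compound for 40 hr, then luciferase-based ATP quantitation. Concentration-response data were fitted with the Hill equation.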

O=C(O)c1cc(O)c2c(c1)C(=O)c1cccc(O)c1C2=O
inactive: activity, negative = inhibition [1] 11.9% | Potency [2] > 20.6 µM | outcome [3] | Potency [4] | Potency [5] | Potency [6] | Potency [7] | Potency [8] | caspase-3 activation [9] -6.3% | Potency [10] | outcome [11] | outcome [12] | Potency [13] | caspase-3 activation [14] -1.07% | Potency [15]

COc1cccc(-c2cc(=O)c3ccccc3o2)c1N
inactive: Potency [2] > 46 µM | Potency [16] > 46 µM | outcome [3] | outcome [17]

CC(C)OC(=O)C(C)(C)Oc1ccc(C(=O)c2ccc(Cl)cc2)cc1
inactive: Potency [2] > 46 µM and > 20.6 µM | Potency [16] > 46 µM and > 20.6 µM | outcome [17]

O=c1cc(-c2ccc(O)cc2)oc2cc(O)cc(O)c12
inactive: Potency [2] > 46 µM and > 20.6 µM | Potency [16] > 46 µM and > 20.6 µM | Potency [18] | Potency [4] | Potency [20] | outcome [17] | Potency [8] | caspase-3 activation [9] 8.24% | Potency [10] | outcome [11] | outcome [12] | Potency [13] | caspase-3 activation [14] -2.47% | Potency [15]
active: activity, negative = inhibition [1] -101% | activity change, negative = cytotoxicity [19] -105% | Potency [6] 25.1 µM
